Assay outcomes (PubChem BioAssay)
GAA850 FXN act: frataxin GAA850 promoter activation; 360,000 compounds, 0.56% hits; HEK293 lucGAA850 FXN promoter luciferase reporter, 24 h; percent of 10 µM SAHA response; activation, % at 6 µM; AID 540364;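 active means activation above the average of all compounds screened plus 3 SD, cutoff fixed separately per campaign, cut at about 7.5% in these data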
DAX1 inh-1: blocks DAX1 repression of SF-1 activated StAR promoter; HEK293T StAR-luciferase reporter, SF-1/DAX-1 repression relief; inhibition, % at 6.8 µM; AID 652010; 370,000 compounds, 1.1% hits;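 active means inhibition above the mean over all tested compounds plus 3 SD, cut at about 3.6% in these data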;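 further: higher inhibition means more luminescence from relief of DAX-1 repression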
hgDAF12 agonist: agonists of H. glycines DAF-12 nuclear receptor; HEK293 GAL4-hgDAF12 UAS-luciferase reporter, agonist luminescence; normalized to butyrate control; activation, % at 6.8 µM; 370,000 compounds, 1.8% hits;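 active means activation above a cutoff set at the mean of all screened compounds plus 3 SD, cut at about 10% in these data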
DAX1 inh-2: inhibits human nuclear receptor DAX1; inhibition, % at 6.75 µM; 340,000 compounds, 0.99% hits; HEK293 Gal4-DAX1 luciferase reporter, luminescence; P51843;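 active means inhibition above the mean over all tested compounds plus 3 SD, cut at about 4.2% in these data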;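 further: inhibition shows as a rise in luminescence from relieved DAX1 repression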
Target sequence (P51843 207-470 limits assumed): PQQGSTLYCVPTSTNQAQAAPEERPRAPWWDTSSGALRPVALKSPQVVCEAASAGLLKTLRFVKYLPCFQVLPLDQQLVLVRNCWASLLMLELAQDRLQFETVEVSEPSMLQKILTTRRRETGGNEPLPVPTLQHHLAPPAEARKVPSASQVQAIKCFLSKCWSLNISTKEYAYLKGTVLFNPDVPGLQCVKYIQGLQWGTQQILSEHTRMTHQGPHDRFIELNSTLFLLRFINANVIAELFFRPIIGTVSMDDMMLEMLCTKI
hcDAF-12 act: H. contortus DAF-12 activation, primary screen; HEK293 hcDAF-12 lit1-tk-luc reporter, luminescence; 0% DMSO, 100% Δ7-dafachronic acid; 370,000 compounds, 1.4% hits; activation, % at 6.8 µM; AID 652067;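 active means activation above the mean of all tested compounds plus 3 SD, cut at about 5.5% in these data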
ssDAF12 agonist: activates DAF-12 receptor from parasite S. stercoralis; HEK293 ssDAF-12/GRIP1 lit1-tk-luc reporter, luminescence; % of 3 µM dafachronic acid response; activation, % at 6.8 µM; AID 652126; 370,000 compounds, 1% hits;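 active means activation above the mean over all tested compounds plus 3 SD, cut at about 0.9% in these data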
Hits are given with their value; i = inactive; nt = no result given. Rows were chosen to be rich in hits. Some 4.5% of all compounds tested hit in one or more screens of this group.

SMILES	GAA850 FXN act	DAX1 inh-1	hgDAF12 agonist	DAX1 inh-2	hcDAF-12 act	ssDAF12 agonist
S=C(Nc1ccccc1)Nc1cccc(Cl)c1Cl	i	i	i	6.1	i	i
N/C(=N\NC(=O)c1cccs1)c1cc2ccccc2oc1=O	i	i	11	i	i	i
CCOC12NC(=O)CC(=O)N1C(c1ccccc1)=CS2 (stereo unspecified)	i	i	i	4.5	i	i
CCCCc1nnc(NC(=O)Cc2ccc(S(=O)(=O)N3CCOCC3)s2)s1	i	i	i	i	i	i
CC(CNCCCn1ccc(NC(=O)OCc2ccccc2)nc1=O)c1ccccc1 (stereo unspecified)	i	i	i	i	i	i
COc1ccccc1NC(=O)COC(=O)Cc1c[nH]c2ccccc12	i	i	i	i	6.3	i
Cc1ccc(NC2Sc3ccccc3NC2=O)cc1 (stereo unspecified)	i	i	14.6	i	i	1.0
Cc1nc(-c2ccc(C(=O)Nc3cccc(Br)c3)cc2)cs1	i	i	10.9	i	i	i
CN1CCN(C(=O)CNc2ccc(C(F)(F)F)cc2[N+](=O)[O-])CC1	i	i	i	i	5.8	i
CCOc1ccc(NC(=O)CN(C)C(=O)c2cc(S(=O)(=O)N3CCCCCC3)ccc2OC)cc1OCC	i	3.9	i	i	i	i
CCOC(=O)CN1CC23C=CC(O2)C(C(=O)Nc2cc(OC)ccc2OC)C3C1=O (stereo unspecified)	i	i	i	4.9	i	i
CC(C)n1nnnc1C1c2ccccc2C(=O)N1CCCn1ccnc1 (stereo unspecified)	nt	i	i	nt	i	i
Cc1ccc(C(=O)c2ccc(C)cc2)cc1	i	i	i	i	i	i
CC(=O)c1ccc([C@H](O)[C@@H](C(=O)N(C)c2ccccc2)C2CC2)cc1	nt	i	i	nt	i	i
N/C(=N\OC(=O)c1ccccc1Br)c1cccc([N+](=O)[O-])c1	i	i	i	i	i	i
O=S(=O)(Cc1ccccc1)N1CCN(Cc2ccc(F)cc2Cl)CC1	i	i	i	i	i	i
Cc1cc(NC(=O)c2cccs2)ncc1NC(=O)c1cccc(F)c1	i	i	i	i	i	i
COC(=O)C1CN(Cc2ccc(OC)cc2)CCS(=O)(=O)N1Cc1ccccc1 (stereo unspecified)	nt	i	i	nt	i	i
Cc1ccc(NC(=O)[C@H](C)NC(=O)C2CCN(C(=O)[C@@H](N)CC(C)C)CC2)cc1	i	i	i	i	6.0	i
COCCNC(=O)Cn1cnc([N+](=O)[O-])n1	i	i	i	i	i	i
O=C(c1cccs1)n1ccc2ccc(-c3ccc4ccn(Cc5ccccc5)c4c3)cc21	nt	i	i	nt	i	i
O=C(NCCCN1CCc2ccccc2C1)C1CCN(S(=O)(=O)N2CCCC2)CC1	i	i	i	i	5.8	i
CCCCCCCC(=O)O	i	i	i	4.7	i	i
CC(=O)c1sc(NC(=O)C(C)(C)C)nc1C	i	i	i	i	i	i
COc1ccc2oc(C(=O)OCC(=O)N3CCCCC3)c(C)c2c1	i	i	i	4.9	i	i
SMILES	GAA850 FXN act	DAX1 inh-1	hgDAF12 agonist	DAX1 inh-2	hcDAF-12 act	ssDAF12 agonist
COc1ccc(CNC(=O)c2cn(Cc3ccc(OC(C)=O)cc3)c(=O)s2)cc1	i	i	i	nt	i	i
CCCNC(=O)/C=C/c1ccc(C(C)C)cc1	i	i	i	5.0	i	i
CC1(CCc2ccccc2)NC(=O)N(CC(=O)Nc2ccccc2)C1=O (stereo unspecified)	i	i	i	4.7	i	i
COC(=O)[C@]12C[C@H](CC(=O)N3CCN(C(=O)c4ccco4)CC3)C(=O)N(Cc3cccc4ccccc34)C1=C[C@H](C(C)(C)C)O[C@@H]2C	nt	i	i	nt	i	i
CCn1c2ccccc2c2cc(Nc3cc(C)nc4ncnn34)ccc21	i	3.6	i	i	i	i
CC(Sc1nnc(-c2ccncc2)n1-c1ccc(F)cc1)C(=O)NC1CC1 (stereo unspecified)	i	i	i	i	i	i
O=[N+]([O-])c1ccc(/C=N/NC(=S)Nc2ccccc2F)o1	i	i	i	i	i	i
CCc1nnc(NC(=O)CCC(=O)Nc2ccccc2)s1	i	i	i	i	i	i
CCCCn1nnnc1C(c1ccccc1)N1CCN(c2ccc(C(F)(F)F)cc2[N+](=O)[O-])CC1 (stereo unspecified)	nt	i	i	nt	i	i
COC(=O)C1CN(Cc2cn(Cc3ccc(C)cc3)nn2)CCS(=O)(=O)N1Cc1ccc(F)cc1 (stereo unspecified)	nt	i	i	nt	i	i
CCCNC(=O)c1cc(-c2ccc3c(c2)OCO3)on1	i	i	10.9	i	i	i
Cc1cccc2sc(N(CCCN(C)C)C(=O)c3ccc(Cl)s3)nc12	i	i	i	i	i	0.9
O=C(NC1CCCC1)N1CCC(c2nc3ccc(Cl)cc3[nH]2)CC1	nt	i	i	nt	i	i
Cc1[nH]c2ccc(OCc3ccccc3)cc2c1CCN1C(=O)OC(C)(C)C1(C)O (stereo unspecified)	i	i	i	i	i	i
O=C(O)C1C=CCC(C(=O)O)C1 (stereo unspecified)	i	i	i	i	i	2.4
CC(=O)N1CCCc2cc(S(=O)(=O)N3CCCC3)ccc21	i	i	i	i	i	i
CCCc1cc(C(=O)NCc2cccnc2)no1	i	i	i	i	5.8	i
N/C(=N\OC(=O)c1ccco1)c1cccc([N+](=O)[O-])c1	i	i	13	i	i	i
O=C(CSc1nnc(-c2ccccn2)n1-c1ccccc1)c1ccc(Cl)c(Cl)c1	nt	i	i	nt	i	i
O=c1c(C=NCCCn2ccnc2)c(-c2ccccc2)[nH]n1-c1nc2ccccc2s1	i	4.3	i	i	i	i
O=C(NCc1cccnc1)c1cc(-c2ccccc2)on1	i	i	12	i	i	i
Cn1c(-c2ccc(N)cc2)nc2ccccc21	i	i	i	i	i	i
Cn1cccc1C(=O)OCC(=O)NC1CCS(=O)(=O)C1 (stereo unspecified)	i	i	i	i	i	2.5
COc1cc(CCN(C(=O)c2cc3ccccc3[nH]2)C(C)c2nc3ccccc3[nH]2)cc(OC)c1 (stereo unspecified)	nt	i	i	nt	i	i
COC(=O)CCN(C1CCCCC1)S(=O)(=O)c1ccc(S(=O)(=O)N2CCCCC2)cc1	i	i	i	i	5.8	i
SMILES	GAA850 FXN act	DAX1 inh-1	hgDAF12 agonist	DAX1 inh-2	hcDAF-12 act	ssDAF12 agonist
Nc1nc2ccccc2n1C(=O)c1ccccc1	i	i	12.3	i	5.6	i
Cc1nc(C)c(C(=O)N2CCCC(C(=O)c3ccc4ccccc4c3)C2)s1 (stereo unspecified)	i	i	i	i	i	i
Nc1c(C(=O)c2cccs2)oc2ccccc12	i	i	i	i	6.1	i
O=C(Nc1ccc(Cl)cc1)c1ccncc1	i	i	i	i	i	i
CCCCn1c(N)c(N(CC)C(=O)C2=COCCO2)c(=O)[nH]c1=O	i	3.9	i	i	i	i
CCCCNC(=S)N/N=C/c1cc(C)ccc1C	i	i	i	i	i	i
